Assay results: PubChem BioAssay (NCATS)
Results filed as inconclusive are left out. Calls of active or inactive are those of the source. Calls come from the whole dose curve; as a rule, active = well fitted inhibition curve with a large enough effect; inconclusive = small, poorly fitted or top-dose-only effect; inactive = no such curve, though single readings can be large or run the other way.

System: Zika virus NS2B-NS3 protease (unlinked complex)
Assay: Primary screen GU Rhodamine qHTS for Zika virus inhibitors: Unlinked NS2B-NS3 protease assay (AID 1347159); note: nearly all actives have a fitted effect of over 60% in size
Conditions: Recombinant ZIKV NS2B-NS3 protease, Rhodamine110 substrate fluorescence; series mostly up to 107 µM; activity change, negative = inhibition: at the top concentration
Outline: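 In dose–response format, inhibition of unlinked protease (25 nM) was measured with 1.5 microM bis-peptide Rhodamine110 substrate. Aprotinin served as the intraplate control.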
% is set by controls: 0 for no effect and ±100 for the full control effect.

Row | Compound | activity change, negative = inhibition
1 | O=C(N1CCOCC1)N1CCN(c2ccc(Cl)cc2)CC1 | 7.07% (inactive)
2 | COc1cc(C(=O)O[C@H]2[C@@H]3C=CO[C@@H](O[C@@H]4O[C@H](CO)[C@@H](O)[C@H](O)[C@H]4O)[C@@H]3[C@@]3(CO)O[C@@H]23)ccc1O | 15.8% [at 57.1 µM] (inactive)
3 | CC1=C2C[C@H]3[C@@H](CC=C4C[C@@H](O)CC[C@@]43C)[C@@H]2CC[C@]12O[C@@H]1C[C@H](C)CN[C@H]1[C@H]2C | -7.9% (inactive)
4 | CCN1C[C@]2(COC(=O)c3ccccc3N3C(=O)C[C@H](C)C3=O)CC[C@H](OC)[C@@]34[C@@H]5C[C@H]6[C@H](OC)[C@@H]5[C@](O)(C[C@@H]6OC)[C@](O)([C@@H](OC)[C@H]23)[C@@H]14 | -12.1% (inactive)
5 | C[C@H]1C(=O)O[C@H]2[C@H](O)[C@]34C5OC(=O)[C@]3(O[C@@H]3OC(=O)[C@H](O)C34[C@H](C(C)(C)C)[C@H]5O)C12O (stereo partly specified) | 3.12% [at 57.1 µM] (inactive)
6 | CC(=O)OC12C(O)C(C)C3(O)C4C=C(C)C(=O)C4CC(CO)=CC3C1C2(C)C (stereo unspecified) | 7.49% [at 57.1 µM] (inactive)
7 | CC[C@H]1CN2CC[C@H]1C[C@H]2[C@H](O)c1ccnc2ccc(OC)cc12 | 6.62% (inactive)
8 | COC(=O)C1(C)CCC(O)C2(C)c3cc(O)c(C(C)C)cc3C(O)C(OC(C)=O)C12 (stereo unspecified) | -25.4% [at 57.1 µM] (inactive)
9 | Clc1ccc(N2C[C@H]3CC[C@@H](C2)N3)nn1 | -26.5% (inactive)
10 | C[C@@]12C[C@@H](c3ccoc3)OC(=O)C1CC[C@]1(C)[C@H]2[C@H]2C=C[C@]1(O)C(=O)O2 (stereo partly specified) | 3.93% (inactive)
11 | CC(N)Cc1c[nH]c2ccccc12 (stereo unspecified) | 9.23% (inactive)
12 | CC1=C2C(=O)C3[C@@H](CC=C4C[C@@H](O)CC[C@@]43C)[C@@H]2CC[C@]12O[C@@H]1C[C@H](C)CN[C@H]1[C@H]2C (stereo partly specified) | 7.75% [at 57.1 µM] (inactive)
13 | C=C(CO)C(=O)O[C@H]1C/C(C)=C/CC/C(CO)=C/[C@H]2OC(=O)C(=C)[C@H]12 | -3.63% (inactive)
14 | C/C=C(\C)C(=O)OC1C(C)OC(OC2C(C)OC(OC3CCC4(C)C(=CCC5C4CCC4(C)C(C(C)OC6OC(COC7OC(CO)C(O)C(O)C7O)C(O)C(O)C6O)CCC54O)C3)CC2OC)C(O)C1OC (stereo unspecified) | 15.8% [at 32.5 µM] (inactive)
15 | CC(=O)OC1CC(O)C(C)(C)C2CC(OC(C)=O)C3(C)C(CCC4(C)C(c5ccoc5)C(=O)C5OC543)C12C (stereo unspecified) | 6.4% [at 57.1 µM] (inactive)
16 | CN1[C@@H]2CC[C@H]1CC(OC(=O)C1C=Nc3ccccc31)C2 (stereo partly specified) | 32.7% (inactive)

Row | Compound | activity change, negative = inhibition
17 | Clc1ccc(OCC2=NCCN2)cc1Cl | 23.9% (inactive)
18 | CC(=O)OC1CC(O)C2(C)C(CC(OC(C)=O)C3(C)C2CCC2(C)C(c4ccoc4)C(=O)C4OC423)C1(C)C (stereo unspecified) | -9.25% [at 57.1 µM] (inactive)
19 | COC(=O)C1(C)CCC(=O)C2(C)c3c(O)cc(C(C)C)cc3C(O)C(OC(C)=O)C12 (stereo unspecified) | 4.82% [at 57.1 µM] (inactive)
20 | C=C[C@H]1[C@H](O[C@@H]2O[C@H](CO)[C@@H](O)[C@H](O)[C@H]2O)OC=C2C(=O)OCC[C@H]21 | 23.6% (inactive)
21 | CCC1NC(=O)C2C(Cl)C(Cl)CN2C(=O)C(C(C)O)NC(=O)CC(c2ccccc2)NC(=O)C(CO)NC1=O (stereo unspecified) | -10.8% [at 32.5 µM] (inactive)
22 | COC(=O)C1(C)CCC(O)C2(C)c3c(O)cc(C(C)C)cc3C(O)C(OC(C)=O)C12 (stereo unspecified) | 11.8% [at 57.1 µM] (inactive)
23 | CCN1C[C@]2(OC(=O)c3ccccc3NC(C)=O)CC[C@H](OC)[C@@]34[C@@H]2C[C@@H]([C@@H]13)[C@@]1(O)C[C@H](OC)[C@H]2C[C@@H]4[C@]1(O)[C@H]2OC | 7.89% (inactive)
24 | CC(C)C1(OO)C=C2C(=O)CC3C(C)(C(=O)O)CCCC3(C)C2CC1 (stereo unspecified) | 22.9% (inactive)
25 | CCCCCCn1c(=O)c(C(=O)Nc2ccc(C(=O)OCCC)cc2)c(O)c2ccccc21 | -4.23% [at 19.1 µM] (inactive)
26 | C=C1[C@@H]2CC[C@@]3(C)[C@H](c4ccoc4)OC(=O)C[C@]13O[C@H]1CC(=O)C(C)(C)[C@H](C(OC(C)=O)C(=O)OC)[C@]12C (stereo partly specified) | 25.5% [at 57.1 µM] (inactive)
27 | C/C=C(\C)C(=O)OC1CC2C(C)(C)OC(=O)CC(OC(C)=O)C2(C)C2CC(OC(=O)C(C)C)C3(C)C(c4ccoc4)CC4OC43C12C (stereo unspecified) | 10.5% [at 32.5 µM] (inactive)
28 | CN1CCCC1CCOC(c1cc2nccc(C(=O)O)c2[nH]1)c1ccccc1Cl (stereo unspecified) | 0% (inactive)
29 | C[C@]12CC[C@@H](O)C[C@H]1CC[C@@H]1[C@@H]2CC[C@]2(C)C(=O)CC[C@@H]12 | 209% (inactive)
30 | CC(C)[C@@H](CN1CC[C@@](C)(c2cccc(O)c2)[C@@H](C)C1)NC(=O)[C@H]1Cc2ccc(O)cc2CN1 | 49.2% (inactive)
31 | CO[C@@H]1[C@H](O)[C@@H](O[C@@H]2C[C@H]3CC[C@@H]4C(CC[C@]5(C)[C@@H](C6=CC(=O)OC6)CC[C@]45O)[C@@]3(C)[C@H](O)C2)O[C@H](C)[C@@H]1O[C@@H]1O[C@H](CO)[C@@H](O)[C@H](O)[C@H]1O (stereo partly specified) | -24.6% [at 32.5 µM] (inactive)
